From PubChem BioAssay AID731 (The Scripps Research Institute Molecular Screening Center, 2007)
The campaign covered roughly 200,000 compounds. About 520 (0.26%) were called active. No stated cut-off is given here; in the data, active means activation above about 23%; inactive means the rest. Only a selection was taken, and actives are over-represented in it overall.

Target: Peroxisome proliferator-activated receptor gamma (Homo sapiens) (UniProt P37231)
Test: enhancers of SRC-3 binding to PPARgamma – biochemical, primary screen (AID 731);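 further: 0% = DMSO and 100% = reference agonist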
Conditions: biochemical PPARgamma/SRC-3 coactivator recruitment assay; at 8 µM; hits give high values

Chain of Peroxisome proliferator-activated receptor gamma (Homo sapiens) (P37231 whole entry, looked up): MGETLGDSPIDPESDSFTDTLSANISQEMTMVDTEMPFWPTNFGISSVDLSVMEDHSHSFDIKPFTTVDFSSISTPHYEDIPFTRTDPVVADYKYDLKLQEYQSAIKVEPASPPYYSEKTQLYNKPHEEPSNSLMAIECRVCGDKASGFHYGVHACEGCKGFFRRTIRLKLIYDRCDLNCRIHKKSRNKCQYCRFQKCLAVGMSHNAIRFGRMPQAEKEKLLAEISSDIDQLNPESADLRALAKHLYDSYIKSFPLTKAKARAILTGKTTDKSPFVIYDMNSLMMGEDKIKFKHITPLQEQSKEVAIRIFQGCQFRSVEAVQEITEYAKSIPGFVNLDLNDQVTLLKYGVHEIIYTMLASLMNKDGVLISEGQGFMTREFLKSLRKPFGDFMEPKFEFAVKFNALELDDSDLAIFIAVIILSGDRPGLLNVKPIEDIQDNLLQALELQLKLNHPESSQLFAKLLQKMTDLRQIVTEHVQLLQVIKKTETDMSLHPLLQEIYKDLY

Row | Structure (SMILES) | activation
1 | O=C(O)Cc1sc(-c2ccccc2)nc1-c1cccs1 | 25.3% (active)
2 | CCN(/N=C/c1ccc(N(C)C)cc1)c1nc2ccccc2[nH]1 | 16.6% (inactive)
3 | Cc1ccc(-c2nc(C)sc2CC(=O)O)cc1 | 1.18% (inactive)
4 | C=CCC(CC=C)(C(N)=O)c1ccccc1 | -2.8% (inactive)
5 | COc1ccccc1N1CCN(/N=C\C(Br)=C\c2ccccc2)CC1 | 0.45% (inactive)
6 | COc1ccc2c(Cl)c(-c3nnco3)sc2c1 | 33.2% (active)
7 | CN(Cc1cccc2ncccc12)C(=O)CC1C(=O)NCCN1Cc1ccc(F)cc1 (stereo not given) | -0.7% (inactive)
8 | O=C(/C=C/c1cn(-c2ccccc2)nc1-c1ccc2c(c1)OCCO2)NCCCN1CCOCC1 | 5.25% (inactive)
9 | Cc1cccc(OP(=O)(Nc2c(C)n(C)n(-c3ccccc3)c2=O)Oc2cccc(C)c2)c1 | 2.47% (inactive)
10 | CCOc1ccc(NC(=O)CSc2nc3ccccc3c(=O)n2Cc2cccs2)cc1 | -1% (inactive)
11 | CC(OC(=O)CNS(=O)(=O)/C=C/c1ccccc1)C(=O)Nc1ccc(S(=O)(=O)N2CCCC2)cc1 (stereo not given) | -1.83% (inactive)
12 | COc1ccc(/C(O)=C2/C(=O)C(=O)N(c3nc(C)c(C)s3)C2c2ccco2)cc1 (stereo not given) | 32.8% (active)
13 | O=C(NCc1nnc(SCC(=O)N2CCC(Cc3ccccc3)CC2)o1)c1ccco1 | -1.46% (inactive)
14 | CCO/N=C(/C)c1c(O)cc(-c2ccccc2)n(-c2ccccc2)c1=O | 0.18% (inactive)
15 | CCc1nnc(NC(=O)Cc2cccs2)s1 | 0.13% (inactive)
16 | Cc1ccc2cc(C#N)c(NCCNC(=S)NCCCN3CCOCC3)nc2c1 | 1.37% (inactive)
17 | CCOc1ccc(NC(=O)CCC(=O)n2nc(C)cc2C)cc1 | 19.2% (inactive)
18 | O=C(CN1CCN(c2ncccn2)CC1)Nc1ccccc1C(F)(F)F | -0.44% (inactive)
19 | C=CCNC(=O)CSc1nc2sc(C)c(C)c2c(=O)[nH]1 | -3.68% (inactive)
20 | Cc1cccc(N2C(=O)CC(SC(N)=Nc3ccccc3)C2=O)c1 (stereo not given) | -7.93% (inactive)
21 | O=C(O)COc1ccc(/C=N/O)cc1Br | 3.92% (inactive)
22 | CCOC(=O)C1CCN(C(=O)Cn2cc(C#N)c3ccccc32)CC1 | 13.8% (inactive)

Row | Structure (SMILES) | activation
23 | COc1ccc(/C=C/C(=O)NC(=S)NN2CCCCC2c2cccnc2)cc1 (stereo not given) | -0.5% (inactive)
24 | O=C(OCc1cc(Cl)ccc1OC(F)F)c1cccnc1 | 0.24% (inactive)
25 | Cn1c(=O)cc(SCC(=O)N2CCN(C(=O)c3ccco3)CC2)c2ccccc21 | 82.2% (active)
26 | COCCn1c(Cc2cccn2C)nnc1SCC(=O)Nc1nccs1 | 4.15% (inactive)
27 | COCCN(C(=O)CCC(=O)Nc1nccs1)C(C(=O)NC(C)(C)C)c1ccc(Cl)cc1 (stereo not given) | 8.27% (inactive)
28 | CCOc1ccc(NC(=O)CSc2ncnc3c2sc2ccccc23)cc1 | 23.1% (active)
29 | O=C(C1CCN(C2CCN(Cc3ccc4cc(F)ccc4n3)CC2)CC1)N1CCCC1 | 3.24% (inactive)
30 | O=C(Nc1ccc2c(c1)CCC2)c1ccc(Br)s1 | 0.47% (inactive)
31 | O=C(Nc1cccc(C(F)(F)F)c1)c1cnccn1 | 12.3% (inactive)
32 | COc1ccc(/C(O)=C2\C(=O)C(=O)N(Cc3ccco3)C2c2ccc(OC)cc2OC)cc1 (stereo not given) | 8.22% (inactive)
33 | O=C(CSc1nc2c(cnn2-c2ccc(F)cc2)c(=O)[nH]1)N1CCCCCC1 | -0.08% (inactive)
34 | COc1ccc(-n2nc3c(c2NC(=O)c2ccc(N4C(=O)CCC4=O)cc2)CSC3)cc1 | 2.03% (inactive)
35 | CC(=O)c1ccc(-n2nnnc2SCC(=O)N2CCN(C(=O)c3ccco3)CC2)cc1 | 0.9% (inactive)
36 | CCOC(=O)N1CCC(NC(=O)COc2cc(=O)n(C)c3ccccc23)CC1 | -2.51% (inactive)
37 | Cc1nc2ccccc2cc1OCc1ccc(F)cc1 | 4.08% (inactive)
38 | C/C(=N/NC(=O)C1COc2ccccc2O1)c1ccco1 (stereo not given) | -2.9% (inactive)
39 | O=C(/C=C/Nc1ccccc1)c1cnc(-c2ccccc2)s1 | -4.1% (inactive)
40 | CN1CCN(c2ccc(S(=O)(=O)Nc3ccccc3)cc2[N+](=O)[O-])CC1 | 8.11% (inactive)
41 | CSCc1ccc(C(=O)Nc2cc(C)cc(C)c2)cc1 | -4.38% (inactive)
42 | Cn1c(=O)cc(SCC(=O)N2CCCC2)c2cc(Cl)ccc21 | 39.3% (active)
43 | CCN(CC)c1ccc2oc(=O)c(C)nc2c1 | 30.3% (active)
44 | O=C(CSCc1ccc(Cl)cc1)N1CCCCC1 | 7.11% (inactive)

Row | Structure (SMILES) | activation
45 | c1ccc(Cc2cc[n+](Cc3ccccc3)cc2)cc1 | 1.56% (inactive)
46 | Cc1c(Cc2ccccc2)c(=O)oc2cc(OCC(N)=O)ccc12 | 1.07% (inactive)
47 | CCN(CC)CCCNC(=O)c1cc(-c2cccc(Cl)c2)on1 | -5.33% (inactive)
48 | COc1ccc(N(C)S(=O)(=O)c2cccc3nsnc23)cc1 | -0.54% (inactive)
49 | CNC(=S)N1N=C(c2ccccc2)CC1c1ccc(Br)cc1 (stereo not given) | 34.4% (active)
50 | CC(C)C(c1nnnn1C(C)(C)C)N1CCN(Cc2cccnc2)CC1 (stereo not given) | 4.42% (inactive)
51 | CN(C)N(C)C(=O)C(O)(c1ccccc1)c1ccccc1 | 3.14% (inactive)
52 | Cc1ccc(NC(=O)c2sc3nc(N)c(C#N)cc3c2N)cc1 | 1.84% (inactive)
53 | CCc1nnc(NS(=O)(=O)c2ccc(NS(=O)(=O)c3ccccc3)cc2)s1 | -4.6% (inactive)
54 | COc1cc(CNCCN(C)C)ccc1OCc1c(F)cccc1Cl | 2.34% (inactive)
55 | Cn1nnnc1SCC(=O)Nc1nc2ccccc2s1 | -4.08% (inactive)
56 | COc1cccc(NC(=O)CN(C)CC(=O)Nc2ccc3c(c2)CCC3)c1 | 0.47% (inactive)
57 | CCn1c(C(C)C)n[nH]c1=S | 1.32% (inactive)
58 | COc1ccccc1CCNC(=O)CSc1nnc2ccc(-c3cccnc3)nn12 | 2.38% (inactive)
59 | Cc1ccc(NC(=O)OCc2cncs2)cc1 | 3.15% (inactive)
60 | COc1cccc(NC(=O)c2ccc(S(=O)(=O)N(C)C)cc2)c1 | -1.26% (inactive)
61 | Cc1ccc(N2C(=O)C3C(c4ccccc4)(C2=O)C3(c2ccccc2)c2ccccc2)cc1 (stereo not given) | -5.3% (inactive)
62 | Cc1cccc(OCc2ccc(C(=O)Nc3ccc(F)cc3)cc2)c1 | -4.26% (inactive)
63 | Cn1c(C(=O)OC(C(=O)NC2CCCCC2)c2ccccn2)cc2sccc21 (stereo not given) | 0.71% (inactive)
64 | O=C(C1=C[C@H](c2ccc(C(F)(F)F)cc2)C[C@H](OCc2ccc(CO)cc2)O1)N1CCN(Cc2ccccc2)CC1 | 5.31% (inactive)
65 | CCOC(=O)c1c(C)nc2c(c1C)c(=O)oc1ccccc12 | 15.5% (inactive)
